# Data reported in PubChem BioAssay (NCI).
# Where “and” joins values, the source holds several entries; their conditions need not be identical. Identical values can stand only once. The panel holds about 83,000 compounds, 20% with a hit somewhere; the sample as a whole holds those more often.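 Cells were grown in 96-well plates and exposed to the test compound at a single concentration for 48 hours; results are reported as percent growth, with values below 10 considered active.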 Unmarked numbers belong to inactive results. Calls of active or inactive are those of the source.
# Test system: HL-60(TB) leukemia
# Assay: NCI-60 one-dose screen, 48 h (100 = growth as untreated, 0 = no growth, -100 = all killed)
# Conditions: 10 µM unless noted
row,Structure (SMILES),growth
1,CCCCCCCCn1ccc2cc(NC(=O)CN3CCN(c4nc(C)cc(Cl)n4)CC3)ccc21,91.1%
2,NC(=O)c1ccc[n+](Cc2ccccc2)c1,152%
3,CN(C)CCCOc1ccccc1NC1=C(Cl)C(=O)C(Nc2ccccc2OCCCN(C)C)=C(Cl)C1=O,-33.1% (active)
4,CN1C(=O)N(C)C2C1NN=c1s/c(=C\c3c[nH]c4ccccc34)c(=O)n12 (stereo not given),-34.1% (active)
5,Cc1c2c(cc[n+]1Cc1ccc(F)cc1)c1ccc(OCc3cccc(F)c3)cc1n2Cc1cccc(F)c1,-49.3% (active)
6,COc1cc(C2CC(c3ccc(Cl)cc3)=NN2c2ccc(Cl)cc2)cc(OC)c1OC (stereo not given),97.9%
7,COc1cc(-c2cc(-c3ccc(N(C)C)cc3)nc(N3CCC(O)CC3)c2C#N)cc(OC)c1OC,-23.6% (active)
8,O=C1Nc2ccc(F)cc2/C1=C\c1c(-c2ccccc2)nc2ccccn12,56.4%
9,O=C(CC(O)c1ccccc1)Nc1ccccn1 (stereo not given),97.3%
10,COC(=O)c1ccccc1Cl,97.3%
11,COc1ccc2nc3cc(Cl)ccc3c(N)c2c1,-71.6% (active)
12,COc1ccc(OC)c(/C=N/Nc2ncnc3c2c(C)nn3C)c1,88.9%
13,COC(=O)c1ccc(C(=O)Nc2ccccc2N)cc1,-18.5% (active)
14,O=c1[nH]c([C@@H]2CCCN2)nc2c1oc1ccc(Cl)cc12,101%
15,C/C=C\COc1cc(C)c(Cl)cc1Cl,105%
16,O=C(/C=C/c1ccccc1)c1cccc(OCCCOc2cccc(C(=O)/C=C/c3ccccc3)c2)c1,82.3%
17,COc1cc(OC)cc(C2=C3CC[C@@H]4[C@H](CC[C@]5(C)C(=O)CC[C@@H]45)C3=CC3C(O)c4cccnc4N4C(=O)COC234)c1 (stereo not given in full),98%
18,COc1cccc2cc(-c3nc(C4CCC(C(=O)O)CC4)n4ncnc(N)c34)[nH]c12 (stereo not given),33.3%
19,COc1cc2c(cc1OCCCOc1ccc(-c3cc4ccccc4c4ccccc34)cc1)N=C[C@@H]1CCCN1C2=O,-11.8% (active)
20,NC(=Nc1ccc(N)cc1)C(N)=Nc1ccc(N)cc1,59.6%
21,Oc1ccc(Cc2ccccc2Cl)c(O)c1,97.4%
22,CN(C)CCN1CCN(c2ncccc2C2Nc3ccccc3-n3cccc32)CC1 (stereo not given),98.7%
23,CN(C=O)c1ccccc1,101%
24,CCOC(=O)c1ccc2[nH]c(O)c(C(=Nc3ccc(N(C)C(=O)CN4CCN(C)CC4)cc3)c3ccccc3)c2c1,-52.6% (active)
25,O=c1[nH]c2ccccc2n1C1CCN(CCOc2ccccc2)CC1,50%
26,COC(=O)/C=C\C(=O)OC,90.5%
27,N[C@H]1CN(C(=O)c2cc3cc(Br)c(F)c(F)c3[nH]2)C[C@@H]1O,98.5%
28,Nc1ccc(S(=O)(=O)Nc2ncccn2)cc1,105%
29,COC(=O)[C@H]1CCCN1C(=O)C1CCCN1C(=O)[C@@H](Cc1ccccc1)NC(=S)Nc1cc(C(F)(F)F)cc(C(F)(F)F)c1 (stereo not given in full),112% and 58.9%
30,Cc1ccc(/C=C2\CN(Cc3cn(CCNc4ccnc5cc(Cl)ccc45)nn3)C/C(=C\c3ccc(C)cc3)C2=O)cc1,-28.8% (active)
